For 40 compounds, outcome results are on record in PubChem BioAssay (EPA / NIEHS).

Inconclusive results are not listed. Calls of active or inactive are those of the source. Rule for the calls: active = hit-call score of the fitted dose curve at least 0.9, where 1 is the maximum; inconclusive = response in the unintended direction; inactive = score below 0.9. Where a SMILES comes first, the peptide text is derived from it. Bridges are numbered along the chain shown (N, C = ends). [ ]: non-standard residue; d: D form. The star is where a group is joined. Sta = CC(C)C[C@H](N)[C@@H](O)CC(=O)O; Isovaleryl = CC(C)CC(=O)*

The nature of the assay: TOX21_p53_BLA_p5_viability: Viability Assessment in the Tox21 HCT-116 p53 Agonism Beta-lactamase Assay, Phase 5 (AID 2283600). The text has this:
TOX21_p53_BLA_p5 is a cell-based, single-readout assay that uses HCT116, a human intestinal cell line, […] in a 1536-well plate.TOX21_p53_BLA_p5_viability is an assay readout measuring cellular ATP content and detected with CellTiter-Glo Luciferase-coupled ATP quantitation.TOX21_p53_BLA_p5_viability used a type of viability reporter where loss-of-signal activity can be used to understand changes in the cell viability. Furthermore, this assay endpoint can be referred to as a secondary readout, because this assay has produced multiple assay endpoints where this one serves a viability function. To generalize the intended target to other relatable targets, this assay endpoint is annotated to the cell cycle intended target family, where the subfamily is cytotoxicity.
Thawing Method: Place 14 mL of pre-warmed thaw medium into a 15 mL of conical tub. Remove the vial of cells to be thawed from liquid nitrogen and thaw rapidly by placing at 37C in a water bath with gentle agitation for 1-2 minutes. Decontaminate the vial by wiping with 70% ethanol before opening in a biological safety cabinet. Transfer the vial contents drop-wise into 14 mL of thaw medium in a sterile 15-mL conical tub. Centrifuge cells at 900 rpm for 4 minutes and resuspend in thaw medium. Transfer contents to the T75 tissue culture flask containing Thaw Medium and place flask in a humidified 37C/5% CO2 incubator. Switch to growth medium at first passage.Propagation Method: Aspirate medium, rinse once in DPBS, add 0.25% Trypsin/EDTA and swirl to coat the cell evenly. Add an equal volume of Growth Medium to inactivate Trypsin after 2-3 minutes incubation at 37C. Centrifuge cells at 900 rpm for 4 minutes and resuspend in growth medium. Cell should be passage or fed at least twice a week.Assay Protocol: Harvest cells from culture in growth medium and resuspend in assay medium. 2.2 Dispense 4000 cells/5 uL/well into 1536-well black/clear bottom plates using a Multidrop dispenser. After the cells were incubated at 37C for 5 hours, 23 nL of compounds dissolved in DMSO were transferred to the assay plate by a PinTool resulting in a 217-fold dilution. Incubate the plates for 16 hours at 37C, 5% CO2. Add 1 uL of 6X LiveBLAzer FRET B/G (CCF4-AM) Substrate Mixture to each well using a BioRAPTR dispenser and incubate the plates at room temperature for 2 hours. Measure fluorescence intensity at 460 and 530 nm emission and 405 nm excitation by an Envision detector. Data is expressed as the ratio of 460nm/530nm emissions. Add 4 uL of Cell-titer Glo to each well using BioRAPTR and incubate the plates at room temperature for […]. For cell viability readout that measures cytotoxicity, 4 ul/well of CellTiter-Glo reagent was added into the assay plates using a Flying Reagent Dispenser. After 30 min incubation at room temperature, the luminescence intensity in the plates was measured using a ViewLux plate reader.
`CC(C)(O)CCC(C)(C)O`: the call was inactive.
As for `CC(C)CCOC(=O)C=Cc1ccccc1`, the outcome was inactive.
Then `NCCCC[C@H](NC(=O)[C@@H]1CCCN1C(=O)[C@@H]1CSSC[C@H](NC(=O)CNC(=O)CNC(=O)CN)C(=O)N[C@@H](Cc2ccc(O)cc2)C(=O)N[C@@H](Cc2ccccc2)C(=O)N[C@@H](CCC(N)=O)C(=O)N[C@@H](CC(N)=O)C(=O)N1)C(=O)NCC(N)=O` (H-GGGCYFQNCPKG-NH2; disulfide 4-9), with “inactive”.
Take `CCn1ccnc1CC1COc2ccccc2O1` (stereo not given): the call was inactive.
Then `O=c1c(O)c(O)c1=O`, with “inactive”; and `S=C=Nc1ccc(N=C=S)cc1`, with “inactive”.
In the case of `CC(C)N(C)C`, the call was inactive.
As to `C[C@H]1O[C@H](O[C@H]2[C@H](O)[C@@H](O)[C@@H](O[C@H]3[C@H](O)[C@@H](O)[C@H](O)O[C@@H]3CO)O[C@@H]2CO)[C@H](O)[C@@H](O)[C@@H]1N[C@H]1C=C(CO)[C@@H](O)[C@H](O)[C@H]1O`, the compound was called inactive.
The result for `Nc1ccccc1S(=O)(=O)O` reads “inactive”; that for `CNC1(C)C2CCC(C2)C1(C)C` (stereo not given), “inactive”.
`CCCCCCCCCCCCCC=O`: the result was inactive.
Take `N=C(N)c1ccccc1`: the outcome was inactive.
The result for `CC(C)(C)C(=O)NCCCC(=O)O` reads “inactive”; that for `CC(=O)NC[C@H]1CN(c2ccc(N3CCOCC3)c(F)c2)C(=O)O1`, “inactive”.
Take `CO[C@H]1O[C@@H]2O[C@@]3(C)CC[C@H]4[C@H](C)CC[C@@H]([C@H]1C)[C@@]24OO3`: the compound was classed as inactive.
Take `O=C(O)[C@H]1CN(C/C=C/P(=O)(O)O)CCN1`: the compound was called inactive.
Then `CCN(CC)CCOC(=O)C(c1ccccc1)C1CCCCC1` (stereo not given), with “inactive”; and `CC(C)CC(=O)N[C@H](C(=O)N[C@H](C(=O)N[C@@H](CC(C)C)[C@@H](O)CC(=O)N[C@@H](C)C(=O)N[C@@H](CC(C)C)[C@@H](O)CC(=O)O)C(C)C)C(C)C` (Isovaleryl-VV[Sta]A[Sta]-OH), with “inactive”.
The result for `FC(F)(F)C(Cl)(Cl)Cl` reads “inactive”; that for `OC[C@H]1O[C@@H](OCCc2ccc(O)cc2)[C@H](O)[C@@H](O)[C@@H]1O`, “inactive”; that for `Cc1ncsc1CCO`, “inactive”.
`O=C1NC(=O)c2cc([N+](=O)[O-])ccc21`: the outcome was inactive.
The result for `CC(=O)Nc1ccc(S(=O)(=O)Nc2cc(C)on2)cc1` reads “inactive”; that for `O=C(O)COc1ccccc1/C=N/NC(=O)c1ccncc1`, “inactive”; that for `O=C(N=NC(=O)OCc1ccccc1)OCc1ccccc1`, “inactive”.
With `O=C1c2ccccc2C(=O)N1CO`, the compound was called inactive.
Consider `CNc1c2c(nn1C)CCCC2`, for which the call was inactive.
Then `CCCCCCCC/C=C\CCCCCCCC(=O)OCCOC(=O)CCCCCCC/C=C\CCCCCCCC`, with “inactive”.
As for `CC(C)(C)c1nnc(NS(=O)(=O)c2ccccc2)s1`, the compound was classed as inactive.
Then `OCC(O)COc1ccc(Cl)cc1` (stereo not given), with “inactive”; and `O=C1OC(OC(=O)c2cccnc2Nc2cccc(C(F)(F)F)c2)c2ccccc21` (stereo not given), with “inactive”.
With `O=C(O)[C@H](O)c1ccccc1`, the outcome was inactive.
Then `O=Nc1ccc(NO)cc1`, with “inactive”.
The result for `CCOC(=O)Nc1ccc2c(c1)N(C(=O)CN(C)C)c1ccccc1CC2` reads “inactive”.
As for `Cc1ccnc2c1NC(=O)c1cccnc1N2C1CC1`, the outcome was inactive.
Then `O=C[O][Al]([O]C=O)[O]C=O`, with “inactive”.
The result for `Oc1cc(O)cc(O)c1` reads “inactive”; that for `CC(Oc1ccccc1)C(=O)N[C@@H]1C(=O)N2[C@@H]1SC(C)(C)[C@@H]2C(=O)O` (stereo not given in full), “inactive”; that for `C=CCCCC`, “inactive”.
The result for `Nc1ccc(C(=O)NCC(=O)O)cc1` reads “inactive”.
